According to PubChem BioAssay (Tox21):
Records with an inconclusive call do not appear. A number with no mark means an inactive call. Active and inactive are the calls of the source. Calls follow the shape of the dose curve; as a rule, active = well fitted cell-killing curve with a large enough effect in the repeat runs; inconclusive = weak or mixed curves, or effect the other way; inactive = flat fitted curve, though single readings scatter.

Experiment: qHTS RealTime-Glo MT Cell Viability Assay in HEK293 cells - 16 hour (AID 1224872); also: nearly all actives have a fitted effect of over 50% in size; as to activity change, negative = cytotoxicity: top concentration of the series differs between compounds
Details: RealTime-Glo luminescence; series mostly up to 76.8 µM; activity change, negative = cytotoxicity: at the top concentration
Text: National Center for Advancing Translational Sciences [NCATS]
NIH Chemical Genomics Center [NCGC]
U.S. Environmental Protection Agency [EPA]
National Institutes of Environmental Health Sciences [NIEHS]
National Toxicology Program [NTP]
U.S. Food and Drug Administration [FDA]
Measure of cell viability is critical in the cell-base assay. Analysis of cell viability is necessary for the characterization of cell responses to cytotoxic drugs and environmental stress. A RealTime-Glo MT Cell Viability Assay to monitor cell viability in real time of continues cell culture during 40 hours of compound treatment was used to screen Tox21 10K library compounds in Hek293 cells. The RealTime-Glo MT Cell Viability Assay is a nonlytic, homogeneous, bioluminescent method to measure cell viability in real time using a simple, plate-based method. The assay involves adding NanoLuc luciferase and a cell-permeant prosubstrate to cells in culture. Viable cells reduce the proprietary prosubstrate to generate a substrate for NanoLuc luciferase. This substrate diffuses from cells into the surrounding culture medium, where it is rapidly used by the NanoLuc Enzyme to produce a luminescent signal. The signal correlates with the number of viable cells, making the assay well suited for cytotoxicity studies.
Tox21 Assay Protocol Summary:
The mixture of Hek293 cell suspension and reagents were dispensed at 600cells/6 ul/well in 1536-well tissue culture treated black solid bottom plates using a Multidrop dispenser. After the assay plates were incubated at a 37 C/5% CO2 incubator for 5 hours, 23 nL of compounds dissolved in DMSO, positive and negative controls was transferred to the assay plate by a pintool work station. The plates were incubated at 37 C for 40 hours. The luminescence intensity were measured at 0h, 8h, 16h, 24h, 32h and 40h time points using ViewLux plate reader during compound treatment.
% is scaled to controls: 0 for no effect and ±100 for the full control effect; potency is read from the fitted curve at half-maximal effect.

SMILES	activity change, negative = cytotoxicity	Potency
O=C(CCCCl)c1ccc(F)cc1	-0.936% [at 35.3 µM]	
O=C(N[C@@H]1N=C(c2ccccc2F)c2cccc3c2N(CC3)C1=O)c1cc2ccccc2[nH]1	-8.53% [at 35.3 µM]	
CCC1(CC)C(=O)N=C(O)NC1=O	0.947%	
Brc1cccc(-c2ccccc2)c1	-17.1%	
C1=CCC=C1	12.8%	
N#Cc1ccc(N(CC(N)=O)CC(F)(F)F)cc1C(F)(F)F	3.04%	
CN1[C@@H]2CC[C@H]1CC(O)C2 (stereo not given in full)	15.9%	
CCC(OC(C)=O)C(CC(C)NC)(c1ccccc1)c1ccccc1 (stereo not given)		49.4 µM (active)
O=[N+]([O-])c1ccccc1-c1ccccc1	-0.84%	
CNN	4.85%	
CC(=O)O.CC(=O)O.CC(=O)O.CC(=O)O.CC(=O)O.CC(=O)O.CC(=O)O.O.O.[Cr].[Cr].[Cr]	5.91%	
CCOP(=S)(OCC)Oc1cc(C)nc(N(CC)CC)n1	2.03%	
CC(=O)[O-].CC(=O)[O-].CC(=O)[O-].[Sb+3]	1.77% [at 2.72 µM]	
C[C@]12CC[C@H]3[C@@H](CCC4=CC(=O)CC[C@@H]43)[C@@H]1CC[C@@H]2OC(=O)CCc1ccco1	-15.1% [at 35.3 µM]	
CCOP(=O)(OCC)Oc1nc(Cl)c(Cl)cc1Cl	-8.72%	
c1ccc2nc(N3CCNCC3)ccc2c1	-18.3% [at 35.3 µM]	
COP(=O)(OC)O/C(=C\Cl)c1cc(Cl)c(Cl)cc1Cl	-10.4%	
COc1nc(C)nc(NC(=O)NS(=O)(=O)c2ccccc2Cl)n1	0.736%	
CCN1CCC2(CC1)COc1cc3c(cc12)N(C(=O)c1ccc(-c2ccc(-c4nnc(C)o4)cc2C)cc1)CC3		18 µM (active)
C#CC1(O)CCCCC1	14.5%	

SMILES	activity change, negative = cytotoxicity	Potency
CC(Cc1ccc(OCC(=O)O)cc1)NCC(O)c1csc(C(F)(F)F)n1 (stereo not given)	2.12%	
CC(Cl)CCl (stereo not given)	-8.42%	
O=S(=O)(O)F	1.19%	
CN/C(=N\[N+](=O)[O-])NCc1cnc(Cl)s1	-4.98%	
CC#C[C@]1(O)CC[C@H]2[C@@H]3C[C@H](C)C4=CC(=O)CC[C@]4(C)[C@H]3CC[C@@]21C	-20.1% [at 35.3 µM]	
COc1ccc2c(c1OC)C(=O)O[C@@H]2[C@H]1c2cc3c(cc2CCN1C)OCO3	0.86%	
CO/N=C(/C1=NOCCO1)c1ccccc1Oc1ncnc(Oc2ccccc2Cl)c1F	-4.44%	
[Cl][Hg][c]1ccccc1		1.38 µM (active)
CCN(CC)C(=S)S	-23.1%	
CN	15.8%	
Cc1cc(C2CC2)nc(Nc2ccccc2)n1		21.9 µM (active)
ClC1=C(Cl)[C@]2(Cl)[C@@H]3[C@H]4C[C@H]([C@@H]5O[C@H]45)[C@@H]3[C@@]1(Cl)C2(Cl)Cl	1.42%	
CCCCC/C=C\C/C=C\C/C=C\C/C=C\CCCC(=O)NCC(=O)O	-15.2% [at 35.3 µM]	
CCC[CH2][Sn]([CH2]CCC)([O]C(C)=O)[O]C(C)=O		0.0879 µM (active)
CC(O)C(=O)[O][Hg][c]1ccccc1 (stereo not given)		1.1 µM (active)
CSC1=N[C@@](C)(c2ccccc2)C(=O)N1Nc1ccccc1	10.8%	
Cc1ccn2nc(S(=O)(=O)Nc3c(F)cccc3F)nc2n1	4.75%	
COCCC#N	9.09%	
CCN(CC)CCN1C(=O)CN=C(c2ccccc2F)c2cc(Cl)ccc21	0.459% [at 35.3 µM]	
CCC(C)Br (stereo not given)	-5.46%	
